# High-throughput results (PubChem)
# Sampled rows, rich in hits. Any-hit rate of the full collection: about 1.4%.
# RXFP1 antagonist – blocks the human relaxin receptor RXFP1; Q9HBX9; HEK293-RXFP1, relaxin-stimulated cAMP HTRF, 30 min; stronger effect = lower value; activity change, negative = inhibition, % at 57.5 µM; hit rate 0.59% among 350,000; AID 1259400;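 active = activity change of -60% or lower, but not beyond a set lower limit; inconclusive = change between -60% and -40%, or beyond the set limit; inactive = change above -40%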; also: % is scaled to controls: 0 for no effect and ±100 for the full control effect
# Target sequence (Q9HBX9 whole entry, looked up): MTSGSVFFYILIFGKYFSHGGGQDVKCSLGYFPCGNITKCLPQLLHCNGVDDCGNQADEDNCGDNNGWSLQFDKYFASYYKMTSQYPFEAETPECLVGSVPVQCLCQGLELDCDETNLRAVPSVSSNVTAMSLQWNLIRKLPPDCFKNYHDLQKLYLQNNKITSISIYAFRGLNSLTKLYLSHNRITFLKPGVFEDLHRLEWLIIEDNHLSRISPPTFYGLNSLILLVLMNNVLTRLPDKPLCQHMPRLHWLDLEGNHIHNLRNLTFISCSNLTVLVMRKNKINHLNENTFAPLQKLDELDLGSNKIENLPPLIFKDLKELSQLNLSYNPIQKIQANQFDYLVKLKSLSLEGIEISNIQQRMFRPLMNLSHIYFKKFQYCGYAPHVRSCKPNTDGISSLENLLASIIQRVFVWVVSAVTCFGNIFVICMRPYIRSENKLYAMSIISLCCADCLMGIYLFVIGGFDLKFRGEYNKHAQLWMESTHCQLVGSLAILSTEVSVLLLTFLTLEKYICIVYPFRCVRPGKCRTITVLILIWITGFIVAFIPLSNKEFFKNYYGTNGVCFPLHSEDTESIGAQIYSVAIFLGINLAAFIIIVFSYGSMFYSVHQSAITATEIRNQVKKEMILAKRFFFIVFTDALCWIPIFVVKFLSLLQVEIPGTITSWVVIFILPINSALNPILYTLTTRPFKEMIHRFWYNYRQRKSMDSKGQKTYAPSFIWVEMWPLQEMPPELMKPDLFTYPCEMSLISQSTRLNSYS
# Glioma ERSR ind – induces the endoplasmic reticulum stress response in human glioma cells. AID 602332. Potency, µM, for inactives: at the top dose activation, most hits filed as activators. hit rate 0.02% among 420,000. U87-MG GRP78 promoter luciferase reporter, 16 h; also: potency is read from the fitted curve at half-maximal effect; series mostly up to about 76 µM; % of control where 0% means no effect; nearly all actives have a fitted effect of over 35% in size
#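 ERSR induction read as luciferase luminescence (Bright-Glo, 10 min at room temperature) in stably transfected human U87-MG glioma cells exposed to compounds for 16 h, using GRP78 as sensor.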
# KCNH2 WT inh – inhibitors of human wildtype KCNH2 potassium channel; U2OS, BacMam KCNH2, thallium flux FluxOr; stronger effect = lower value; AID 720551; hit rate 0.37% among 340,000; Q12809; activity change, % at 1.84 µM;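 active = maximum activity change below -70%; inconclusive = maximum activity change between -70% and -50%; inactive = maximum activity change above -50%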; also: % is scaled to controls: 0 for no effect and ±100 for the full control effect
#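 U2OS cells transduced with wild-type KCNH2 virus are loaded with FluxOr dye for 45 min, and thallium flux is measured in kinetic reads before and after stimulation buffer. Rate constants are normalized to DMSO controls.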
# KCNH2 3.1 block – inhibitors of human KCNH2 3.1 potassium channel isoform | U2OS KCNH2 3.1, thallium flux FluxOr; stronger effect = lower value | activity change, % (tested at about 1.8 µM) | hit rate 0.95% among 340,000 | AID 720553;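 active = maximum activity change below -70%; inconclusive = maximum activity change from -70% to -50%; inactive = maximum activity change above -50%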;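 also: thallium influx rate constant from kinetic fluorescence after stimulation buffer; % is scaled to controls: 0 for no effect and ±100 for the full control effect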
#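 We transduce U2OS cells with the mutant 3.1 virus, culture them overnight, load FluxOr with Red40 quencher for 45 min, then add stimulation buffer and read kinetically for 2 min to derive a normalized rate constant.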
# RXFP1 agonist – agonists of human relaxin receptor RXFP1; Q9HBX9; HEK293T-RXFP1 cAMP TR-FRET, 30 min; response scale: percent of porcine relaxin response, buffer zero; Potency, µM (titrated, usually from 57.5 µM), for the others: at the top dose activation, most hits filed as activators; hit rate 0.3% among 370,000; AID 2676; also: potency is read from the fitted curve at half-maximal effect; % is scaled to controls: 0 for no effect and ±100 for the full control effect; nearly all actives have a fitted effect of over 60% in size
#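 Agonist response is measured as cAMP accumulation in an RXFP1-transfected HEK293T line under PDE4 inhibition. Values are scaled between buffer-only and 29 nM porcine relaxin, and EC50s come from standard Hill equation fits.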
# PTHR1 agonist – agonists of human PTHR1 parathyroid hormone receptor; AID 743266; hit rate 0.075% among 410,000; Potency, µM (titrated, usually from 115 µM), for the others: top-dose activation, usual class: activators; HEK293 GP2 PTHR1 cells, GloSensor cAMP luminescence, 1 h; also: potency is read from the fitted curve at half-maximal effect; nearly all actives have a fitted effect of over 55% in size
#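 HEK-293-derived GP2 cells expressing PTHR1 and a GloSensor cAMP reporter, 3,000/well, plated overnight, given luciferin plus IBMX (each 0.5 mM as added) for 1 h at 37 °C, then compound for 1 h at 37 °C. Luminescence was read after 15 min at room temperature.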
# The depositor's hits bear a star; i = inactive; ? = inconclusive; / = no result shown; [ ] = another dose, or the depositor's remark. Unless noted, calls follow the shape of the dose curve; as a rule, active = well fitted curve in the direction sought with a large enough effect; inconclusive = small, poorly fitted or top-dose-only effect, or another doubt; inactive = no such curve, though single readings can be large; an effect the other way counts as inactive or inconclusive.
SMILES,RXFP1 antagonist,Glioma ERSR ind,KCNH2 WT inh,KCNH2 3.1 block,RXFP1 agonist,PTHR1 agonist
O=C(Cc1ccc(F)cc1)NC1CCCCCC1,-3,-1%,3,-87*,1%,i
Cc1cccc(NC(=O)CNC(=O)CSc2nnc(C(F)(F)F)n2C)c1C,5,-1%,-130*,-186*,0%,?
Cc1ccc(S(=O)(=O)NCc2ccc(C(=O)N3CCN(c4ccc([N+](=O)[O-])cc4)CC3)cc2)cc1,2,-2%,-29,-96*,0%,-41%
Cc1ccc(S(=O)(=O)N2CCCN(Cc3nc4ccccc4c(=O)[nH]3)CC2)cc1,-12,-1%,-11,6,1%,i
O=C(C1CCCO1)N1CCN(Cc2c(O)ccc3ccccc23)CC1 (stereo unspecified),6,6%,-14,-95*,2%,i
COc1cccc(CNC(=O)c2ccc(CS(=O)Cc3ccccc3Cl)o2)c1 (stereo unspecified),3,-2%,-7,-81*,/,i
COc1cc(OC)c(OC)cc1CCC(C)NCCC(c1ccccc1)c1ccccc1 (stereo unspecified),-9,-5%,?,-92*,0%,-3%
CCNc1nc(SCCOc2ccc(C)cc2)nc(N(C)C)n1,-5,4%,55,-4,3%,-26%[57.5 µM]
CC(NC(=O)/C(C#N)=C/c1ccc(Cl)c([N+](=O)[O-])c1)c1ccccc1 (stereo unspecified),-104*,-14%,/,-4,-1%,-41%
COc1ccc(N2CC(C(=O)N3CCN(C)CC3)CC2=O)cc1 (stereo unspecified),-21,-3%,-6,17,2%,i
C=CCn1c(C)nnc1SCC(=O)NC1CCCCC1,-2,2%,8,2,0%,i
CC(NC(=O)c1cccs1)c1ccccc1 (stereo unspecified),-4,-6%,6,-95*,/,i
Cc1ccc(C(=O)N2CCN(c3ccc(NC(=O)c4cccs4)cc3)CC2)cc1,-12,-3%,23,?,-2%,-86%
CCCc1nc(SCC(=O)N2CCc3ccccc32)c2c(=O)n(C)c(=O)n(C)c2n1,/,/,/,/,-1%,/
CCOc1ccc2c(c1)nc(C)n2C,2,-2%,1,-11,0%,21%
Nc1nc(CN2CCN(c3ccccn3)CC2)nc(Nc2ccc(F)cc2)n1,8,-4%,-3,-89*,1%,-83%
CC(C)c1ccc(NC(=O)CSC2=Nc3ccccc3C3=NC(CC(=O)NC4CCCCC4)C(=O)N23)cc1 (stereo unspecified),-40,-4%,/,/,0%,14%
C=CC[n+]1ccc(/C=C2\C=Cc3cc(C)ccc3N2CC)c2ccccc21,1,-3%,0,-115*,5%,-94%
CS(=O)(=O)c1oc(-c2ccc(F)cc2)nc1S(=O)(=O)c1ccc(Cl)cc1,?,-11%,/,/,2%,-43%
C=CCn1c(=O)c(C(C)=O)cn(N(C)c2ncc(C(F)(F)F)cc2Cl)c1=O,-3,-1%,-2,-114*,-2%,-13%
COc1ccc(/C=C(\NC(=O)c2ccc([N+](=O)[O-])cc2)C(=O)NCCCN2CCOCC2)cc1,-2,-4%,-46,?,0%,0%
Cc1cc(Nc2cccc(C(F)(F)F)c2)nc2ccc(NC(=O)c3cccnc3)cc12,-72*,-12%,/,/,6%,i
O=C(O)c1cc(-c2ccccc2)n(-c2ccc(Cl)cc2Cl)n1,-10,2%,-1,-1,-4%,-18%
Cc1cc(C)c(C#N)c(SCSCc2ccccc2)n1,10,-3%,2,-21,0%,-6%[57.5 µM]
O=C(CN1C(=O)/C(=C/c2ccc(F)cc2)SC1=S)NC1CCS(=O)(=O)C1 (stereo unspecified),-67*,-2%,-2,-1,-3%,-1%
SMILES,RXFP1 antagonist,Glioma ERSR ind,KCNH2 WT inh,KCNH2 3.1 block,RXFP1 agonist,PTHR1 agonist
Oc1ccccc1CN1CCCC(N2CCc3ccccc3C2)C1 (stereo unspecified),3,-2%,41,23,-3%,i
Cn1nc(C(=O)NCc2ccccc2)c2ccccc2c1=O,6,2%,-24,2,-1%,-1%[57.5 µM]
COc1ccc(C(=O)CNc2ccccc2CO)cc1,-1,11%,-21,-9,2%,-36%
CCOc1ccc(CNC(=O)C2CCN(C3=NS(=O)(=O)C(c4ccc(C)cc4)=C3CC)CC2)cc1,-26,-4%,/,/,-1%,-71%
Nc1nc(-c2ccccc2Cl)cs1,-15,2%,4,-71*,/,-13%
CCOc1ccc(S(=O)(=O)N(C(=O)c2ccco2)c2cc3sc(=O)oc3c3ccccc23)cc1,-68*,-2%,10,1,6%,i
Cc1ccc(S(=O)(=O)N(C(=O)c2ccco2)c2cc3sc(=O)oc3c3ccccc23)cc1,-79*,-2%,-1,-13,4%,i
NCCNc1ccc(C(=O)N2c3ccccc3Sc3ccccc32)cc1[N+](=O)[O-],?,-11%,8,-175*,0%,-12%
Cc1c(C)n(C)c2ccc(C(=O)NCCCN3CCCC3)cc12,-17,-4%,8,-97*,-6%,i
CC(C)S(=O)(=O)c1oc(-c2ccc(F)cc2)nc1S(=O)(=O)c1ccccc1,-106*,-11%,/,/,0%,-94%
O=C(CCc1nc2ccccc2[nH]1)Nc1ccc2c(c1)OCO2,-3,3%,2,-198*,0%,0%
O=C1C=C(c2ccccc2)C(=O)N1Nc1ccccc1,-109*,-14%,14,/,1%,-36%
CC1(C)CC(NC(=O)c2sc3cc(Cl)ccc3c2Cl)CC(C)(C)N1,-60*,-5%,-1,?,0%,i
N/C(=N\c1nc2c(c(=O)[nH]1)CCC2)Nc1cccc2ccccc12,13,-1%,9,-78*,0%,i
CN1CCN(S(=O)(=O)c2ccc([N+](=O)[O-])cc2)CC1,6,-3%,-19,0,2%,-97%
Cc1ccc(-n2nnnc2SCC(=O)N2c3ccccc3NC(=O)C2(C)C)cc1,6,-3%,-8,11,1%,-37%
COc1ccc(CCNC(=O)Cn2cc(S(=O)(=O)Cc3cccc(Cl)c3)c3ccccc32)cc1OC,-14,0%,/,/,5%,-23%
O=C(NNC(=O)c1cc(-c2ccccc2)nc2ccccc12)Nc1cccc(Cl)c1,-24,-1%,2,-4,1%,-16%
CCC(C)n1c(S(=O)(=O)O)nc2ccccc21 (stereo unspecified),-1,-11%,-184*,-12,0%,-13%[57.5 µM]
